Bioassay records (PubChem BioAssay)
Shown are actives, neighbours in structure and some others; about 4.7% of the full set was active somewhere.
TRHR agonist: qHTS for Small Molecule Agonists and Allosteric Enhancers of Human TRH Receptor: Primary Screen for Agonists | Thyrotropin-releasing hormone receptor (Homo sapiens), P34981 | 360,000 compounds, 0.18% hits | AID 493084, 2011 | activation, % at 2 µM | TRHR cells, calcium flux fluo-8, FDSS agonist mode; further: 0% is about no effect
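Fluo-8-loaded TRHR cells; 10 s baseline, compound added, kinetic Ca2+ fluorescence read 1/s, agonist mode.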
TRHR PAM: qHTS for Small Molecule Agonists and Allosteric Enhancers of Human TRH Receptor: Primary Screen for Enhancers | AID 493056, 2011 | TRHR cells, fluo-8 calcium fluorescence, EC20 TRH enhancement | Thyrotropin-releasing hormone receptor (Homo sapiens), P34981 | enhancement, % at 2 µM | 360,000 compounds, 0.66% hits; in the data active means enhancement above about 30%; further: 0% is about no effect
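Enhancer read-out: after compound pinning and an initial kinetic agonist-mode read, an EC20 of TRH (10 nM final) was injected and fluo-8 calcium signal (Ex 480/Em 530) followed at 1 s/cycle for 100 cycles in TRHR-expressing cells.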
D1 potentiator: Potentiators of Human D1 Dopamine Receptor: qHTS | D(1A) dopamine receptor (Homo sapiens), P21728 | HEK293 TREx D1 cells, calcium flux, dopamine EC20 potentiation | potentiation, % at 10 µM | 360,000 compounds, 0.036% hits | AID 504651, 2011; in the data active means potentiation above about 30%; further: 0% is about no effect
Target sequence (P21728 whole entry, looked up): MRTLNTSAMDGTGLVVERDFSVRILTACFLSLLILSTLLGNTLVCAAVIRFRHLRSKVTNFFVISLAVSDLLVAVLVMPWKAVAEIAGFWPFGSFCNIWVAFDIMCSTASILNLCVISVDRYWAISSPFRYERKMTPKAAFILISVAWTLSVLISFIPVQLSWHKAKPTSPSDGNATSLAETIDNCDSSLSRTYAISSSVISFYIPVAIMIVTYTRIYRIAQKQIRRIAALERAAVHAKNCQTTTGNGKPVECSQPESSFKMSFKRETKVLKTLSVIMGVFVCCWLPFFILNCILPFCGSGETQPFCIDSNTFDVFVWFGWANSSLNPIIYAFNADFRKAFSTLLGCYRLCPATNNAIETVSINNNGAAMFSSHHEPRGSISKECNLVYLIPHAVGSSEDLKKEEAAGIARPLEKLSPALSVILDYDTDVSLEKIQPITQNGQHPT
D1 ag: Allosteric Agonists of the Human D1 Dopamine Receptor: qHTS; D(1A) dopamine receptor (Homo sapiens), P21728; HEK293 T-REx D1 cells, calcium flux, agonist mode; activation, % at 2 µM; 360,000 compounds, 1% hits; AID 504660, 2011; further: 0% is about no effect
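Agonism was scored from calcium flux recorded over 180 s (1 read/s) after pintool compound addition, following a 10-cycle baseline. Cells were inducible force-coupled HEK293 TREx D1, plated overnight at 30 C and loaded with no-wash calcium dye.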
D1 antagonist: Antagonist of Human D 1 Dopamine Receptor: qHTS; D(1A) dopamine receptor (Homo sapiens), P21728; 360,000 compounds, 3.2% hits; activity change, negative = inhibition, % at 10 µM; HEK293 TREx D1 cells, calcium flux, dopamine EC80; stronger effect = lower value; in the data active means activity change below about -30%; further: on the % scale 0 is the no-effect control and ±100 the full control effect
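Tetracycline-induced HEK293 Trex D1 cells, force-coupled to calcium, dye-loaded; compounds added and read 180 s, then EC80 dopamine added and calcium flux tracked kinetically another 180 s.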
Active calls of the source: *; . = not tested or not shown; ! = not active in a repeat. Unless noted, no stated cut-off is given here; in the data, active means activation above about 30%; inactive means the rest.

SMILES | TRHR agonist | TRHR PAM | D1 potentiator | D1 ag | D1 antagonist
COc1ccccc1N1CCN(c2ccc(=O)n(CC(=O)NCc3ccc(F)cc3)n2)CC1 | 0 | 11 | 2 | -1 | 16
Cc1cc(C)cc(Oc2ccc(S(=O)(=O)N3CCN(C)CC3)cn2)c1 | 0 | -3 | -3 | 0 | -10
Cc1ccc(CCNc2ncnc3onc(C)c23)cc1 | -1 | -9 | -8 | 22 | -36*
CCC(=NCCc1c(C)[nH]c2ccc(OC(F)(F)F)cc12)C1=C(O)CC(c2ccccc2)CC1=O (stereo not given) | 0 | 1 | -3 | 5 | -12
O=C(COC(=O)c1cc([N+](=O)[O-])ccc1N1CCOCC1)Nc1ccccc1OC(F)F | 0 | -2 | -12 | 6 | -31*
CC(=O)c1ccc(N2CCN(C(=O)Nc3cccc(F)c3)CC2)cc1 | 1 | -1 | -4 | 5 | -35*!
C=CCc1ccc(OCC(O)CN2CCN(c3ccccc3OC)CC2)c(OC)c1 (stereo not given) | 0 | 6 | -7 | 11 | -10
COc1ccccc1CNS(=O)(=O)c1cc2c3c(c1)CCN3C(=O)CC2 | 0 | 30*! | -6 | 11 | -11
COc1ccc(NS(=O)(=O)c2cc3[nH]c(=O)c(=O)[nH]c3cc2C)cc1OC | 0 | -4 | -5 | 3 | -7
Cc1cc(C(=O)NC2CCCCC2C)c2ccccc2n1 (stereo not given) | 0 | -2 | 2 | 2 | 14
CCN(CC)c1ccc(NC(=O)c2cc(S(=O)(=O)N3CCc4ccccc43)cn2C)c(C)c1 | 0 | -2 | -3 | 1 | -34*
COCCn1c(=O)[nH]c2cc(C(=O)NCCCN3CCN(c4ccc(F)cc4)CC3)ccc2c1=O | 0 | 5 | -3 | 2 | -39*
COc1ccc(NC2=NCC(Cc3ccc(Br)cc3)S2)cc1 (stereo not given) | 0 | 5 | -5 | 32* | 3
COc1ccc(CCNc2oc(-c3ccccc3OC)nc2C#N)cc1 | -1 | -4 | -10 | -4 | -11
CCOC(=O)N1CCc2c(sc3ncn(Cc4ccc(F)cc4)c(=O)c23)C1 | 0 | -5 | -3 | 2 | 16
COc1ccc(-c2cc(C(=O)Nc3cc(OC)c(OC)c(OC)c3)no2)cc1OC | 0 | 39* | -2 | 2 | -14
Cc1ccc(OCC(=O)Nc2cc(C)on2)c([N+](=O)[O-])n1 | 1 | -5 | 5 | 1 | 4
CCn1c(=O)c2ccccc2n(Cc2cccc(C)c2)c1=O | 0 | -1 | -7 | -1 | -32*
CCOc1ccc(NC(=O)CN2CCN(CC(=O)Nc3ccc(Cl)c(C(F)(F)F)c3)CC2)cc1 | 1 | 36* | -2 | 10 | -17
CCN(CCCNC(=O)CSc1cc(=O)n(CC)c2ccccc12)c1cccc(C)c1 | 0 | -5 | 2 | 4 | -25
CCOc1ccc(/C=C/c2nc(C#N)c(N3CCN(CC)CC3)o2)cc1 | -1 | -1 | -2 | 4 | 4
Cc1cccc(-n2c3nc(=O)[nH]c(=O)c-3cc3ccc(Cl)cc32)c1C | 4 | -9 | 5 | 3 | 4
CCOCCCN(Cc1ccco1)C(=O)c1cc2c(s1)-c1c(C)cccc1OC2 | 0 | -2 | -6 | 6 | -12
CC(=O)N1CCSc2ccc(S(=O)(=O)NCc3ccc(F)cc3)cc21 | 0 | 3 | -4 | 7 | -30*
Cc1ccc(S(=O)(=O)N2CCOCC2)cc1NC(=O)COC(=O)c1cc(=O)[nH]c2ccccc12 | 0 | -16 | -4 | 25 | -41*
SMILES | TRHR agonist | TRHR PAM | D1 potentiator | D1 ag | D1 antagonist
CCCCN1CCCC1CNC(=O)c1cc(C#N)c2ccccc2c1OC (stereo not given) | 0 | -2 | -4 | 4 | -41*
O=C(Cc1cccs1)N=Nc1c(O)[nH]c2ccc(Br)cc12 | 0 | 1 | 0 | 2 | 6
CCc1ccc(C(=O)CC2(O)C(=O)N(Cc3ccc(C)cc3)c3ccccc32)cc1 (stereo not given) | 0 | -7 | 2 | -1 | -4
CN(CC(=O)Nc1ccc(Cl)c(C(F)(F)F)c1)C(=O)c1cccs1 | 0 | 1 | -10 | 12 | -51*
COc1ccc(C(C)=O)cc1COC(=O)CNC(=O)c1ccc(Cl)cc1 | -2 | -8 | -5 | 4 | -2
Cc1ccc(-c2nc3sccn3c2Nc2ccccc2C)cc1 | -1 | -15 | 3 | -2 | 5
COC(=O)CC1Oc2ccc(C)cc2-n2cc(-c3ccc(C)cc3)nc21 (stereo not given) | -2 | -3 | -2 | 1 | -11
Cc1cccc(N2CCN(C(=O)Nc3ccc(F)cc3)CC2C)c1 (stereo not given) | 4 | -2 | -3 | 33* | -11
COc1ccc(C2N(C(=O)CN3CCCC3)CCCN2S(=O)(=O)c2ccccc2)cc1 (stereo not given) | -1 | 4 | 3 | 32* | 8
Cc1oc2ccc(O)c(CN(C)Cc3ccccc3)c2c1C(=O)Nc1ccccc1 | -1 | 13 | -4 | -2 | -44*
COc1ccc(N2CC(NC(=O)c3ccc4c(c3)OCO4)CC2=O)cc1OC (stereo not given) | 0 | -7 | -2 | -2 | .
Cc1nn(Cc2cccc(C(=O)NN)c2)c(C)c1Cl | 0 | 1 | -5 | 2 | 7
Cc1nnc(SCc2cc(=O)n3cccc(C)c3n2)s1 | 0 | 6 | 2 | 0 | -47*
Cc1ccc(C2CC(=O)N(Cc3ccccc3F)c3c2c(C)nn3-c2nc(C)cc(C)n2)cc1 (stereo not given) | 0 | -2 | 0 | 0 | 0
COc1ccc(S(=O)(=O)N2CCOCC2)cc1NC(=O)[C@@H]1CCCN1C(=O)c1cccs1 | 0 | 1 | -2 | 0 | 2
Cc1c(C)n(Cc2ccccc2)c2ccc(C(=O)NCC(C)c3ccccc3)cc12 (stereo not given) | 0 | -4 | -4 | 1 | 11
O=C(O)CSCCc1ccccn1 | 0 | -20 | -7 | 0 | -82*
COc1ccc(-c2cn3c(n2)sc2cc(C(=O)Nc4cc(Cl)ccc4C)ccc23)cc1 | 0 | -1 | 2 | 3 | 14
Cc1ccc(Cl)c(OCCCCN(C)Cc2ccccc2)c1 | 0 | 4 | -12 | 3 | -29
CC(C)c1onc(C(=O)NCc2ccccn2)c1[N+](=O)[O-] | 0 | 31* | 0 | 0 | -6
Cc1cc(C=O)c(C)n1-c1ccc(Oc2ccc([N+](=O)[O-])cn2)cc1 | 5 | -7 | -3 | 22 | -53*
Cc1ccc(NC(=O)CSc2ccc(-c3cccs3)nn2)cc1Cl | 0 | 8 | -4 | 5 | 7
COc1ccc(-c2noc(COc3cc(C)ccc3C)n2)cc1OC | 2 | -18 | -2 | 47* | 5
COC(=O)c1nn(-c2cccc(C(F)(F)F)c2)c(=O)cc1Sc1ccccn1 | -1 | 39* | -4 | 0 | 3
